# Source: the supplement of paper PMC11001985
# A number with no mark means an inactive call.
# Compound: C#CCNC(=O)CCSSCCC(=O)NCCc1ccc(C=O)c(C=O)c1
# Assay: lysine labeling ratio R10:1 (500 µM / 50 µM probe), SILAC-ABPP in living cells; higher = lower intrinsic lysine reactivity toward the probe, active = 2 or less
# Settings: HeLa; probe concentrations 500 vs 50 µM
# Outline: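 Forward and reverse SILAC label swaps were used with living light and heavy HeLa cells in PBS at room temperature, which were given an alkyne-tagged, disulfide-linked lysine probe at 50 µM or 500 µM. R is the per-lysine filtered median high-probe/low-probe MS1 peptide ratio, with the median then taken across both swap directions. Values are limited to 20.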
# Chain of UniProt Q15149 (Q15149 whole entry): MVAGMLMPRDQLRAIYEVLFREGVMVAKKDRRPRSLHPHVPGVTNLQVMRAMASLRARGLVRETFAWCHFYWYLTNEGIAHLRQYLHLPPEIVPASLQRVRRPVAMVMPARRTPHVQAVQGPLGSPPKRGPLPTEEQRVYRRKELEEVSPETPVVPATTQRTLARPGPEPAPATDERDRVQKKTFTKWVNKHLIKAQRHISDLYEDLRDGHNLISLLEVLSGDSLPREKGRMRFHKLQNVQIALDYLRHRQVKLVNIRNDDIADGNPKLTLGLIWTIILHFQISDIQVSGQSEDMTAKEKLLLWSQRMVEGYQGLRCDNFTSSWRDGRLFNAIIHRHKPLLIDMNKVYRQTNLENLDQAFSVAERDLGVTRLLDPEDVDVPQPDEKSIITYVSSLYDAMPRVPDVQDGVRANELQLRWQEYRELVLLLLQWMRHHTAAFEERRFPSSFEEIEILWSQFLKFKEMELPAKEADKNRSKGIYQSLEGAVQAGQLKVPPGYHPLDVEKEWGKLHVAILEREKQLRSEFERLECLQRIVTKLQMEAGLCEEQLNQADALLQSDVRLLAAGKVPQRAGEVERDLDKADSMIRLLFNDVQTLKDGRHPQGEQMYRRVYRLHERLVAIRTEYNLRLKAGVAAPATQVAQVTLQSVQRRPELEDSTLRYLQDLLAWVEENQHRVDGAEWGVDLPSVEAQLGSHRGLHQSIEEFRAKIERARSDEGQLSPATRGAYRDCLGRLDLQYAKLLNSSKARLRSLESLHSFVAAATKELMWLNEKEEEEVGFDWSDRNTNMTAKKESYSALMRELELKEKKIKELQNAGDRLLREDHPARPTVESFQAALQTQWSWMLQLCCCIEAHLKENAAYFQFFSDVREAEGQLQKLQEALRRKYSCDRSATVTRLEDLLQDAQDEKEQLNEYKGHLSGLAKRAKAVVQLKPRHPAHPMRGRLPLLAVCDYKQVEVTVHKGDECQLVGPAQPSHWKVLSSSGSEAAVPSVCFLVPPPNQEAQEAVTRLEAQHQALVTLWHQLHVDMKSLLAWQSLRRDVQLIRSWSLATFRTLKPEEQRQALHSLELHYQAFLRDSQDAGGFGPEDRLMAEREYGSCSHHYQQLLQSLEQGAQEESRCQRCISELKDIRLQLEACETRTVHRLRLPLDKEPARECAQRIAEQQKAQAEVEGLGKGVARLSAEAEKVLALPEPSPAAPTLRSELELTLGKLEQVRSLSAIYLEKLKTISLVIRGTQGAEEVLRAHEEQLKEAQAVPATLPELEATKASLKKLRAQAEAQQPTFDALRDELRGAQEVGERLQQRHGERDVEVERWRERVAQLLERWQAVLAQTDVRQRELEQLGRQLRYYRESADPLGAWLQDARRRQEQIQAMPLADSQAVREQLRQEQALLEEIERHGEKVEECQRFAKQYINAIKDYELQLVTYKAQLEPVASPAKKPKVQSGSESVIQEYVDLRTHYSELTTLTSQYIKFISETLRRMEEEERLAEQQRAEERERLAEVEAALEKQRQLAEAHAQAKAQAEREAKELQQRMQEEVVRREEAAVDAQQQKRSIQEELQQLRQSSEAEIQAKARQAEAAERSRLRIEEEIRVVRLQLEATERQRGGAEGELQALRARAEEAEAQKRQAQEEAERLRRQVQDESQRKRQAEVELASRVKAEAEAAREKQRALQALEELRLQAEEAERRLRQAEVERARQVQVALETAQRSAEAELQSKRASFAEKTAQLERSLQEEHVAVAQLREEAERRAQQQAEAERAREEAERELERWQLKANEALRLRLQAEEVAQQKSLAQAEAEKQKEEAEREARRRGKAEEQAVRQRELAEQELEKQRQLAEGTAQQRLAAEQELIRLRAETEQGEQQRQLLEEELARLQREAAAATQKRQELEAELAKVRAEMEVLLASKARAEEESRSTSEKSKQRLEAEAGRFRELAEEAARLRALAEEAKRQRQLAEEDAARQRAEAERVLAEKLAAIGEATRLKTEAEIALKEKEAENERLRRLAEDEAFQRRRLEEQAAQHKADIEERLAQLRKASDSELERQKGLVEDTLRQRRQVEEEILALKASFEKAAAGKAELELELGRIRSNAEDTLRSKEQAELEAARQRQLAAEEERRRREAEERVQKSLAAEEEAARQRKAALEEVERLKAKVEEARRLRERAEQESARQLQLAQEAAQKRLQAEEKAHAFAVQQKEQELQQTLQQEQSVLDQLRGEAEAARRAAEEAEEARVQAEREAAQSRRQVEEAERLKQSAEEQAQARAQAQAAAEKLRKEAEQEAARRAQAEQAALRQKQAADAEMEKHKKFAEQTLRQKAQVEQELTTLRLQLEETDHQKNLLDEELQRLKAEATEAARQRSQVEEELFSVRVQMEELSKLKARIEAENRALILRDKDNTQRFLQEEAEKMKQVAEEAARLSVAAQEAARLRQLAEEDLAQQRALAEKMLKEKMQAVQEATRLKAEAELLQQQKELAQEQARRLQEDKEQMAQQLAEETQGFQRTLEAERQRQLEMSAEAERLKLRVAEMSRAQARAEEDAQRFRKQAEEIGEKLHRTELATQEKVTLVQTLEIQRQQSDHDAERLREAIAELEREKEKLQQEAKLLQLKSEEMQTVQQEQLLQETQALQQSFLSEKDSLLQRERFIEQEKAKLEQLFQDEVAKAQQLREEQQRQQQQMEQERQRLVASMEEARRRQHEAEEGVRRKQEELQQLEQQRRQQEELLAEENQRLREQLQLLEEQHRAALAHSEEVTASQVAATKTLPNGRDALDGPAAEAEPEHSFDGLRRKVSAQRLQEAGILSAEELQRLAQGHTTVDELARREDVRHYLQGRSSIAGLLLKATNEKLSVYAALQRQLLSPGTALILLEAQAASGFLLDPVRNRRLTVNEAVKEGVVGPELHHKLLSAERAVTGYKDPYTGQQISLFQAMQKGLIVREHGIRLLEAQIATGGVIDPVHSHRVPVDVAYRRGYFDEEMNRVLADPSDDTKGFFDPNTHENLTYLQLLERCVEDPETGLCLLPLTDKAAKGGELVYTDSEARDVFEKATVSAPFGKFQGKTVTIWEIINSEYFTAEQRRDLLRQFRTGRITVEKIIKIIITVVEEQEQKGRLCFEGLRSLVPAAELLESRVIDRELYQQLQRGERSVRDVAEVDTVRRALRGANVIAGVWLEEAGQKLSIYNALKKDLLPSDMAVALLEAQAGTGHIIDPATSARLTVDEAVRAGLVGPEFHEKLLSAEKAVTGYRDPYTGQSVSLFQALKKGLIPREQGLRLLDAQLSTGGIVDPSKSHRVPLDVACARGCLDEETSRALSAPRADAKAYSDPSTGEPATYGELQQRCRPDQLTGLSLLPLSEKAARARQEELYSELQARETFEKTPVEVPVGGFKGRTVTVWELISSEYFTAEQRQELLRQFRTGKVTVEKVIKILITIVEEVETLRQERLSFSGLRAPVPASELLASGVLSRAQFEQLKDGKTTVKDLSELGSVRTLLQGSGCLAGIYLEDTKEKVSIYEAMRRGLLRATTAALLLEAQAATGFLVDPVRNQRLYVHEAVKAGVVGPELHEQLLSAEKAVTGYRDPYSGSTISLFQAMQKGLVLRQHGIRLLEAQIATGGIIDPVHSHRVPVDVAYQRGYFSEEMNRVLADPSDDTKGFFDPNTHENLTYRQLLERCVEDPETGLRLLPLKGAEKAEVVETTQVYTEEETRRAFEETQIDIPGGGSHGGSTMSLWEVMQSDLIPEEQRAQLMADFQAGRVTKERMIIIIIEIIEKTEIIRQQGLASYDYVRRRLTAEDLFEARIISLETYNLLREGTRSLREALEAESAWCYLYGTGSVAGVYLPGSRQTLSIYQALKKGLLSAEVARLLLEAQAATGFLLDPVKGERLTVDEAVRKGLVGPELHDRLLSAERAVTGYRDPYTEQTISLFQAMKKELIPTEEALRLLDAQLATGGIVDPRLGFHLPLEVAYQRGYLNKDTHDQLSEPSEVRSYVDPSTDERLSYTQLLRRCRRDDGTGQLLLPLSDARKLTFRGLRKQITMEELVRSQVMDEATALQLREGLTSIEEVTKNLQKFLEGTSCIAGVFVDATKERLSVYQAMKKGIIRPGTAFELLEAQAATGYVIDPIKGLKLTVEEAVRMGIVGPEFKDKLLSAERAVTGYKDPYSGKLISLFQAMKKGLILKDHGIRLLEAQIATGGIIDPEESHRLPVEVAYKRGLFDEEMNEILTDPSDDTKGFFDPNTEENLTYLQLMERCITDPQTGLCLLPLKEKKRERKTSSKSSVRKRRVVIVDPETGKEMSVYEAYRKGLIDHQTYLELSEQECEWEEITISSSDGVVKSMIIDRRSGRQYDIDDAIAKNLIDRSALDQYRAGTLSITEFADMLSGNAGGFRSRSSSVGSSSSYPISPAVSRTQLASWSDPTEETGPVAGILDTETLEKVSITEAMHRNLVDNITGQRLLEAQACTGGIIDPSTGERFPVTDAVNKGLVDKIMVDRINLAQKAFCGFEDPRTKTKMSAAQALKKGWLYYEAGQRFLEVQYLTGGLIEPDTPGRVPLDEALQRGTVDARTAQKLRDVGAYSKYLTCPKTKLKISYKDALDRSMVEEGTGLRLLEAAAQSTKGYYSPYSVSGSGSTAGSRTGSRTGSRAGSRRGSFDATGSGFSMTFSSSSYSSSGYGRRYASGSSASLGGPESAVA
# Chain of UniProt P21796 (P21796 whole entry): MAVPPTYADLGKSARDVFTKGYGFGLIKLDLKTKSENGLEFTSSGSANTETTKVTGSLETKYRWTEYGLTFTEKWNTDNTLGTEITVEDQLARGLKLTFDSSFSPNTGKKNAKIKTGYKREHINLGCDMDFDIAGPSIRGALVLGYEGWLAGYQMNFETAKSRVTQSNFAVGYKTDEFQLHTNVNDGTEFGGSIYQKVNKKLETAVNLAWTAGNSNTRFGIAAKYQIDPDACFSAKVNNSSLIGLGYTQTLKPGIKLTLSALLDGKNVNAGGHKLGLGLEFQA
row,Target,lysine labeling ratio R10:1
1,UGDH (lysine site: K173) (UniProt O60701),1.43 (active)
2,UniProt Q15149 (lysine site: K2025),4.19
3,UniProt Q29980 (lysine site: K190),1.17 (active)
4,FLNA (lysine site: K837) (UniProt P21333),4.31
5,PDIA4 (lysine site: K245) (UniProt P13667),1.07 (active)
6,FSCN1 (lysine site: K220) (UniProt Q16658),4.2
7,EPRS (lysine site: K435) (UniProt P07814),2.68
8,UniProt Q15149 (lysine site: K2129),3.49
9,CLTC (lysine site: K1501) (UniProt Q00610),2.77
10,UniProt P26012 (lysine site: K515),1.07 (active)
11,NEGR1 (lysine site: K98) (UniProt Q7Z3B1),5.29
12,ADGRG2 (lysine site: K592) (UniProt Q8IZP9),2.37
13,UniProt Q9H336 (lysine site: K304),2.33
14,VDAC1 (lysine site: K61) (UniProt P21796),1.88 (active)
15,NRP1 (lysine site: K509) (UniProt O14786),5.12
16,CACNA2D1 (lysine site: K1048) (UniProt P54289),6.59
17,KTN1 (lysine site: K559) (UniProt Q86UP2),1.4 (active)
